Out of some 39,000 compounds screened, about 1,500 (3.8%) were called active. The entries come from a sample that favours actives as a whole.
The compounds below were run on HSkMC (human skeletal muscle cells) (assay: cytotoxicity call (relative viability < 0.9)). Settings: 10 µM.

Row | SMILES | cytotoxicity call
1 | C[C@@H]1CC[C@@]2(OC1)O[C@H]1C[C@H]3[C@@H]4CC=C5C[C@@H](O[C@@H]6O[C@H](CO)[C@@H](O[C@@H]7O[C@@H](C)[C@H](O)[C@@H](O)[C@H]7O)[C@H](O)[C@H]6O[C@@H]6O[C@@H](C)[C@H](O)[C@@H](O)[C@H]6O)CC[C@]5(C)[C@H]4CC[C@]3(C)[C@H]1[C@@H]2C | active
2 | N#C[C@H](O[C@@H]1O[C@H](CO[C@@H]2O[C@H](CO)[C@@H](O)[C@H](O)[C@H]2O)[C@@H](O)[C@H](O)[C@H]1O)c1ccccc1 | inactive
3 | CC(=O)OC1C(=O)C2(C)C(O)CC3OCC3(OC(C)=O)C2C(OC(=O)c2ccccc2)C2(O)CC(O)C(C)=C1C2(C)C (stereo not drawn) | inactive
4 | COC(=O)C[C@H]1CC[C@H]2NC[C@H](O)COC[C@@H]2O1 | inactive
5 | O=C1C=CC(=O)c2c(O)cccc21 | inactive
6 | Cc1ccc(N2CCO[C@@H]3CNCC[C@H]3C2)nn1 | inactive
7 | CNC(=O)Oc1ccc2c(c1)C1(C)CCN(C)C1N2C.O=C(O)c1ccccc1O (stereo not drawn) | inactive
8 | C1CCN(C[C@H]2CO[C@]3(CNCCOC3)C2)C1 | inactive
9 | C[C@@H]1CN([C@H](C)CO)C(=O)c2c(c3ccccc3n2C)-c2ccccc2CO[C@@H]1CN(C)C(=O)Oc1ccccc1 | inactive
10 | COC(=O)C[C@H]1CC[C@@H]2NC[C@@H](O)COC[C@H]2O1 | inactive
11 | COc1ccc2c(c1)C[C@H](N)C2 | inactive
12 | CC12CCC(O)CC1CCC1C2CC(O)C2(C)C(C3=CC(=O)OC3)CCC12O (stereo not drawn) | active
13 | CC1=C(O)C(=O)C=C2C1=CC=C1C2(C)CCC2(C)C3CC(C)(C(=O)O)CCC3(C)CCC12C (stereo not drawn) | active
14 | CCN1C[C@@]2(C)CC[C@H](OC)C34[C@@H]2[C@H](O)[C@]2(OCO[C@@]25C[C@H](OC)[C@H]2C[C@]3(O)[C@@H]5[C@H]2O)[C@@H]14 | inactive
15 | CCC(C)C1OC2(C=CC1C)CC1CC(CC=C(C)C(OC3CC(OC)C(OC4CC(OC)C(O)C(C)O4)C(C)O3)C(C)C=CC=C3COC4C(O)C(C)=CC(C(=O)O1)C34O)O2 (stereo not drawn) [ABAMECTIN (avermectin B1a shown) ] | inactive
16 | COC(=O)[C@H]1CNC(=O)C1 | inactive
17 | CC(C)=CCC[C@]1(C)C=Cc2c(O)c3c(c(CC=C(C)C)c2O1)O[C@]12[C@H](C[C@@H]4C[C@H]1C(C)(C)O[C@]2(C/C=C(/C)C(=O)O)[C@@H]4O)C3=O | inactive
18 | CCOC(=O)c1c(CN2CCN(c3ccccc3)CC2)n(Cc2ccccc2)c2cc(Br)c(O)cc12 | active
19 | COc1cc(C=O)cc(OC)c1OC | inactive
20 | C[C@]12CC[C@]3(C)OC[C@](CO)(CO1)N23 | inactive
21 | CC(C)(C)OC(=O)N[C@H]1[C@@H]2CNC[C@@H]21 | inactive

Row | SMILES | cytotoxicity call
22 | CCNS(=O)(=O)C(F)(F)C(F)(F)C(F)(F)C(F)(F)C(F)(F)C(F)(F)C(F)(F)C(F)(F)F | inactive
23 | COC1C(O)C(C)OC(OC2CCC3(C)C4CCC5(C)C(C6=CC(=O)OC6)CCC5(O)C4CCC3(O)C2)C1O (stereo not drawn) | inactive
24 | COc1ccc(OC(=O)N(C)C[C@H]2OCc3ccccc3-c3c(n(C)c4ccccc34)C(=O)N([C@@H](C)CO)C[C@H]2C)cc1 | inactive
25 | CCOC1OC2OC3(C)CCC4C(C)CCC(C1C)C24OO3 (stereo not drawn) | inactive
26 | NC(=O)c1cn([C@@H]2O[C@H](CO)[C@@H](O)[C@H]2O)c2ncnc(N)c12 | inactive
27 | CNCCc1ccc(O)c(O)c1 | inactive
28 | CCC1=C[C@@H]2[C@H](C1)C[C@]2(CN)CC(=O)O | inactive
29 | C[C@@]1(C(=O)O)[C@H]2CC[C@@H](O2)[C@@]1(C)C(=O)O | active
30 | COC(=O)[C@]1(Cc2ccccc2CN=[N+]=[N-])N=C(c2ccc(OCCCO)cc2)O[C@@H]1c1ccccc1N=[N+]=[N-] | inactive
31 | CC(=O)[C@]12[C@@H]3CC=C[C@H]1N2CC3 (stereo partly drawn) | inactive
32 | CC(C)(C#N)O[C@@H]1O[C@H](CO)[C@@H](O)[C@H](O)[C@H]1O | inactive
33 | C[C@]12CC[C@H](Cl)C[C@@H]1CC[C@@H]1[C@@H]2CC[C@]2(C)C(=O)CC[C@@H]12 | inactive
34 | CN1CCN(C(=O)CN=[N+]=[N-])CC1 | inactive
35 | NCC(=O)c1ccccc1 | inactive
36 | Cc1cc(C2=NO[C@](c3cc(Cl)cc(Cl)c3)(C(F)(F)F)C2)ccc1C(=O)NCC(=O)NCC(F)(F)F | active
37 | C[C@@H]1CN([C@H](C)CO)C(=O)CCCn2nncc2CO[C@@H]1CN(C)C(=O)Oc1cccc2ccccc12 | inactive
38 | Cc1nc(-c2ccc(-c3ccc(C(=O)N4CCc5cc6c(cc54)C4(CCN(C)CC4)CO6)cc3)c(C)c2)no1 | active
39 | Br.CC(Cc1ccc(O)cc1)NCC(O)c1cc(O)cc(O)c1 (stereo not drawn) | inactive
40 | CC(=O)OC1CCC2(C)C(=CCC3C4CCC(=O)C4(C)CCC32)C1 (stereo not drawn) | inactive
41 | CCN1C[C@]2(OC(=O)c3ccccc3NC(C)=O)CC[C@H](OC)[C@@]34[C@@H]2C[C@@H]([C@@H]13)[C@@]1(O)C[C@H](OC)[C@H]2C[C@@H]4[C@]1(O)[C@H]2OC | inactive
42 | c1cn(C[C@H]2CC[C@H]3NCCO[C@@H]23)cn1 | inactive

Row | SMILES | cytotoxicity call
43 | CC[C@@H]1/C=C/C=C/C[C@H](C)[C@@H](O)[C@](C)(O)C(=O)[C@H](C)[C@@H](O)[C@H](C)C(=O)[C@H](C)[C@@H](O)[C@H](C)/C=C/C(=O)O[C@H]2[C@@H](C)[C@@H](CC1)O[C@@]1(CC[C@@H](C)[C@@H](C[C@H](C)O)O1)[C@@H]2C | inactive
44 | CC1CC(C)C(=O)C(C(O)CC2CC(=O)NC(=O)C2)C1 (stereo not drawn) | inactive
45 | CC12CC(=O)C3C(CCC4=CC(=O)CCC43C)C1CCC2=O (stereo not drawn) | inactive
46 | Cc1cccc(CN2C[C@H]3OCCN(C)[C@H]3C2)n1 | inactive
47 | CCN1C[C@H]2CN(Cc3nccn3C)C[C@H]2C1=O | inactive
48 | NCCc1ccc(S(N)(=O)=O)cc1 | inactive
49 | Cn1ncnc2c(=O)n(C)c(=O)nc1-2 | active
50 | CCOC(OCC)P(=O)(O)CCCN | inactive
51 | CC1OC(OC2CC(O)C3(CO)C4C(O)CC5(C)C(C6=CC(=O)OC6)CCC5(O)C4CCC3(O)C2)C(O)C(O)C1O.O.O.O.O.O.O.O.O (stereo not drawn) | active
52 | Nc1ccc2c(c1)Cc1ccccc1-2 | inactive
53 | NC(=O)c1ccc(N)nc1 | inactive
54 | CC12C(=O)OC(=O)C1(C)C1CCC2O1 (stereo not drawn) | inactive
55 | Cc1cc(O)c2c(=O)c3c(O)cc(O)c4c5c(O)cc(O)c6c(=O)c7c(O)cc(C)c8c1c2c(c34)c(c78)c65 | active
56 | C(=N/C12CN3CN(CN(C3)C1)C2)/c1cccnc1 | inactive
57 | C=C(CCCCCCCCCCCCCCCC)OOC[C@@H](COP(=O)(ON)O[C@@H]1[C@H](O)[C@H](O)[C@@H](OP(=O)(O)ON)[C@H](OP(=O)(O)ON)[C@H]1O)OOC(=C)CC/C=C/C/C=C/C/C=C/C/C=C/CCCCC (stereo partly drawn) | inactive
58 | CCCCSP(=O)(SCCCC)SCCCC | inactive
59 | Cn1cc([C@@]23C[C@]2(C)COC3=O)cn1 | inactive
60 | CC(=O)OC(C)(C)/C=C/C(=O)C(C)(O)[C@H]1[C@H](O)C[C@@]2(C)[C@H]3CC=C4[C@@H](C[C@H](O)C(=O)C4(C)C)[C@]3(C)C(=O)C[C@]12C (stereo partly drawn) | inactive
61 | CC(C)(C)OC(=O)N1C[C@H]2C[C@@H]1CN2 | inactive
62 | Cc1cc(N2CCN(C)CC2)ncn1 | inactive
63 | COC(=O)[C@@H]1[C@@H](CO)[C@@H]2Cn3c(ccc(C4=CCCC4)c3=O)[C@H]1N2S(=O)(=O)c1cn(C)cn1 | inactive

Row | SMILES | cytotoxicity call
64 | Cc1cc([C@@H](C#N)c2ccc(Cl)cc2)c(Cl)cc1NC(=O)c1cc(I)cc(I)c1O | active
65 | C[C@@H]1CN([C@@H](C)CO)C(=O)CCCn2cc(nn2)CO[C@@H]1CN(C)C(=O)Oc1ccc2ccccc2c1 | inactive
66 | COC(=O)[C@]1(Cc2ccccc2N=[N+]=[N-])N=C(c2ccc(OCCCO)cc2)O[C@@H]1c1ccccc1CN=[N+]=[N-] | inactive
67 | CC(=O)O[C@H]1C[C@H](O[C@H]2[C@@H](O)C[C@H](O[C@H]3[C@@H](O)C[C@H](O[C@H]4CC[C@@]5(C)[C@@H](CC[C@H]6[C@@H]5C[C@@H](O)[C@]5(C)[C@@H](C7=CC(=O)OC7)CC[C@]65O)C4)O[C@@H]3C)O[C@@H]2C)O[C@H](C)[C@H]1O[C@@H]1O[C@H](CO)[C@@H](O)[C@H](O)[C@H]1O | active
68 | C=CCC1(O)CCC2C3CCC4=CC(=O)CCC4=C3C=CC21C (stereo not drawn) | inactive
69 | CC12CCC3C(CCC4CC(O)CCC43C)C1CCC2=O (stereo not drawn) | inactive
70 | O=S(=O)(O)O.Oc1cccc2cccnc12 | inactive
71 | COC(=O)C[C@@H]1CC[C@H]2NC[C@@H](O)COC[C@@H]2O1 | inactive
72 | O=C1[O][Pt]2([NH][C@@H]3CCCC[C@H]3[NH]2)[O]C1=O | active
73 | CC12CCC3C(CCC4(O)CC(O)CCC34C=O)C1(O)CCC2C1=CC(=O)OC1 (stereo not drawn) | active
74 | C1C[C@@H]2C[C@@H]2N1 | inactive
75 | N#Cc1c(Cl)c(Cl)c(Cl)c(C#N)c1Cl | active
76 | CCOc1ccc(CN)cn1 | inactive
77 | C=C(C)[C@@H]1CCC(C)=C[C@H]1c1c(OC)cc(C)cc1OC | inactive
78 | CN1C(=O)[C@@]23C[C@]4([C@@]56C[C@]78SS[C@](CO)(C(=O)N7[C@@H]5Nc5ccccc56)N(C)C8=O)c5ccccc5N[C@H]4N2C(=O)[C@@]1(CO)SS3 | active
79 | O=C([O-])Cc1ccccc1.[Na+] | inactive
80 | CC(C)n1cnnc1CCN | inactive
81 | O=c1[nH]c2ccccc2n1C1CCN(Cc2ccc(-c3nc4cc5[nH]cnc5cc4nc3-c3ccccc3)cc2)CC1 | active
82 | NSC(=S)N1CCCC1 | inactive
83 | c1ccc2cc3c(cc2c1)-c1cccc2cccc-3c12 | inactive

From the antibiotic and cytotoxicity screens of Wong et al. (2023)
